Results from PubChem BioAssay (Tox21).
Results filed as inconclusive are left out. Entries that show only a call come without a potency. Activity calls are given as the source filed them. Calls come from the whole dose curve; as a rule, active = well fitted inhibition curve with a large enough effect in the repeat runs; inconclusive = weak or mixed curves, or effect the other way; inactive = no such curve, though single readings can be large or run the other way.

molecular target: Nuclear receptor ROR-gamma (Homo sapiens) (UniProt P51449); test: qHTS assay to identify small molecule antagonists of the retinoid-related orphan receptor gamma (ROR-gamma) signaling pathway (AID 1159521; note: nearly all actives have a fitted effect of over 50% in size; for activity change, negative = inhibition: top concentration of the series differs between compounds); details: Tet-on RORgamma CHO cells, RORE-luciferase, 16 h; series mostly up to 92.4 µM
Excerpt: U.S. Tox21 Program National Center for Advancing Translational Sciences [NCATS] NIH Chemical Genomics Center [NCGC] U.S. Environmental Protection Agency [EPA] National Institutes of Environmental Health Sciences [NIEHS] National Toxicology Program [NTP] U.S. Food and Drug Administration [FDA] Tox21 Assay Overview: Nuclear steroid hormone receptors are involved in many biological processes including inflammatory responses, cell proliferation, and apoptosis. Environmental factors or compounds disrupting these nuclear receptor pathways and gene expression may promote susceptibility to immunotoxicants and autoimmune diseases. One important group of these expression factors are the retinoid-related orphan receptors. To assess compounds that may interfere with the retinoid-related orphan receptor gamma (ROR-gamma) transcription factor, a cell-based luciferase assay was used. The CHO cell-based assay utilizes a TET-inducible ROR expression factor and ROR response element-LUC reporter gene. Reporter gene activity was induced using Doxycycline Hyclate and measured after 16 hr incubation. Tet-on ROR gamma CHO cells were used to screen against the Tox21 10K compound library for ROR gamma antagonists by quantification of decreased reporter gene activity in terms of decreased luminescence.
Tox21 Assay Protocol Summary: Tet-on ROR gamma CHO cells were dispensed at 1,000 cells in 4 uL of culture medium per well into white wall/solid bottom 1536-well plates using a Multidrop Combi (Thermo Scientific, Waltham, MA) dispenser. Following incubation at 37 C and 5% CO2 for 4 hr, 23 nL of compounds dissolved in DMSO, positive controls or DMSO only were transferred by a Pintool station (Kalypsys, San Diego, CA) and after 2 hr incubation at 37 C, one ul of 1 uM (final concentration) of Doxycycline Hyclate was added to all the wells by using a Flying Reagent Dispenser (FRD) (Aurora Discovery, San Diego, CA). After 16 hr incubation at 37 C and 5% CO2, 5 uL of ONE-Glo reagent (Promega Corporation, Madison, WI) was added to each assay plate using FRD. After 30 min incubation at room temperature, luminescence was quantified on a ViewLux plate reader (Perkin Elmer, Waltham, MA).
Potency is the fitted concentration of half-maximal effect.

SMILES	Potency	activity change, negative = inhibition
CCCCCCOC(=O)CCC	inactive	–
CCCCCCCCCC(=O)OCC	inactive	–
COC(=O)C(C)=O	inactive	–
CCN(CC)CCOC(=O)C1(c2ccccc2)CCCC1	inactive	–
C#CCOC(=O)[C@@H](C)Oc1ccc(Oc2ncc(Cl)cc2F)cc1	inactive	–
CN(C(=O)CCCOc1ccc2[nH]c(=O)ccc2c1)C1CCCCC1	inactive	–
C=CC(=O)OCCOC(=O)CCC(=O)O	inactive	–
O=C(O)c1cccc(N(Cc2cccnc2)c2ccc(OC(F)F)c(OC(F)F)c2)c1	30.6 µM (active)	–
C=C(C)C(=O)OC(C)C	inactive	–
CCCCCCCCCCCCCCCC(=O)OC/C=C(C)/C=C/C=C(C)/C=C/C1=C(C)CCCC1(C)C	inactive	–
CC(C)(C)C1CCCCC1O (stereo not given)	inactive	–
CC1(C)[C@H]2CC[C@]1(C)[C@H](O)C2	inactive	–
NC[C@H]1O[C@H](O[C@H]2[C@H](O)[C@@H](O[C@H]3O[C@H](CO)[C@@H](O)[C@H](N)[C@H]3O)[C@H](N)C[C@@H]2N)[C@H](O)[C@@H](O)[C@@H]1O	–	-16.2% [at 8.39 µM] (inactive)
Cc1ccc(C(C)c2ccc(C)c(C)c2)cc1C	inactive	–
Cn1c(N)nc2nc[nH]c2c1=O	27 µM (active)	–
CC(C)(C)c1cc(O)c(C(C)(C)C)cc1O	15.4 µM (active)	–
CC(=O)OCCc1ccccc1	inactive	–
O=C(Cl)c1ccc([N+](=O)[O-])cc1	inactive	–
CCOc1ccc(NC(=O)CC(C)=O)cc1	inactive	–
COCCCCCCCCOCCC[Si](C)(O[Si](C)(C)C)O[Si](C)(C)C	17.2 µM (active)	–

SMILES	Potency	activity change, negative = inhibition
CCN1CCC[C@H]1CNC(=O)c1c(OC)ccc(Br)c1OC	inactive	–
C=C(C)C(=O)OCCN(C)C	inactive	–
Cc1cccc(C(C)(C)C)c1O	inactive	–
c1ccc(OCc2ccc(CCCN3CCOCC3)cc2)cc1	inactive	–
CN(C)C/C=C(/c1ccc(Br)cc1)c1cccnc1	inactive	–
CCN(CCO)CCCC(C)Nc1ccnc2cc(Cl)ccc12 (stereo not given)	–	13.3% [at 8.39 µM] (inactive)
N=C(N=C(N)N)N1CCOCC1	inactive	–
CC1CCc2cc(F)cc3c(=O)c(C(=O)O)cn1c23 (stereo not given)	inactive	–
CC(=O)SCc1ccco1	inactive	–
Cl/C(=C\n1cncn1)c1ccc(Cl)cc1Cl	inactive	–
O=C1Nc2cc(Cl)ccc2Oc2ccccc21	inactive	–
O=[N+]([O-])c1cc[n+]([O-])cc1	9.69 µM (active)	–
COc1cc(C(C)(C)C)c(O)c(C(C)(C)C)c1	inactive	–
CC1=CC(=O)/C(=C(/C)O)C(=O)O1	inactive	–
CC(C)NCC(O)c1cc(O)cc(O)c1 (stereo not given)	inactive	–
O=c1c2ccccc2nnn1CCl	inactive	–
Nc1ccc(C(=O)N2CC3CC(CN(Cc4ccccc4)C3)C2)cc1	inactive	–
O=C(O)Cc1cc(I)c(Oc2ccc(O)c(I)c2)c(I)c1	inactive	–
Cn1sccc1=O	30.6 µM (active)	–
C=C(C)C(=O)OCCOc1ccccc1	inactive	–
